{"source": "PubChem BioAssay AID429", "about": "(Emory University Molecular Libraries Screening Center, 2006)", "note": "Out of some 64,000 compounds screened, about 220 (0.34%) were called active. The sample holds actives, similar compounds and a random draw of the others, so the mix is not that of the screen.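 How the source made its calls: active means inhibition above 50%; inactive means the rest.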"}
{"target": "Heat shock protein HSP 90-alpha (Homo sapiens) (UniProt P07900)", "assay": "Hsp90 geldanamycin-site probe displacement – cell lysate, fluorescence polarization, NCI-N417 lysate, primary screen (AID 429);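 further: 0% = tracer plus lysate wells and 100% = tracer alone without lysate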", "conditions": "NCI-N417 lysate Hsp90, Cy3B-geldanamycin FP displacement; at 30 µM; stronger effect = higher value"}
{"smiles": "CCCn1c(=O)c2ccccc2n2c(SCC(=O)/C(C#N)=C(\\C)N)nnc12", "inhibition": "-5.05% (inactive)"}
{"smiles": "CCCC(=O)N1CCc2[nH]c3ccccc3c2C1", "inhibition": "-3.78% (inactive)"}
{"smiles": "CCCn1c(=O)c2[nH]c(-c3ccc(OCC(=O)NCCN)cc3)nc2n(CCC)c1=O", "inhibition": "-4.59% (inactive)"}
{"smiles": "O=C(c1ccco1)N1CCN=C1SCc1cccc(Cl)c1", "inhibition": "-5.15% (inactive)"}
{"smiles": "Cc1cccn2c(=O)c3cc(C(=O)N4COCC4(C)C)n(C)c3nc12", "inhibition": "0.48% (inactive)"}
{"smiles": "O=C(c1ccco1)N1CCN(C(=O)C2CC(c3ccc(Cl)c(Cl)c3)=NO2)CC1", "note": "(stereo not given)", "inhibition": "-2.91% (inactive)"}
{"smiles": "COc1ccc(-c2nnn(Cc3nc(N)nc(N4CCCCC4)n3)n2)cc1", "inhibition": "2.3% (inactive)"}
{"smiles": "CCC(=O)Nc1cccc(NC(=O)CSc2nnc(-c3ccc(NS(C)(=O)=O)cc3)n2C)c1", "inhibition": "-0.45% (inactive)"}
{"smiles": "COc1ccc(Cl)cc1S(=O)(=O)Nc1cccc(C(=O)O)c1", "inhibition": "-0.7% (inactive)"}
{"smiles": "Cc1ccc(C)c(N(CC(=O)NCc2ccco2)C(=O)CCC(=O)Nc2ccccn2)c1", "inhibition": "-5.16% (inactive)"}
{"smiles": "CC(C)C[C@H](NC(=O)[C@H](O)[C@H](N)Cc1ccccc1)C(=O)O", "inhibition": "-2.1% (inactive)"}
{"smiles": "Cc1coc2c(O)cc3c(c12)OC1(N2CCCCC2)C(=O)NCCCC31", "note": "(stereo not given)", "inhibition": "96.8% (active)"}
{"smiles": "Cc1cc(Cl)c(S(=O)(=O)NCC2CCCO2)cc1OCC(N)=O", "note": "(stereo not given)", "inhibition": "-4.41% (inactive)"}
{"smiles": "CC1CCCN(C(=O)c2ccc3c(c2)C(=O)N(CCC2=CCCCC2)C3=O)C1", "note": "(stereo not given)", "inhibition": "-1.14% (inactive)"}
{"smiles": "Nc1ccc2c3c(cccc13)C(=O)NC2=O", "inhibition": "7.71% (inactive)"}
{"smiles": "NS(=O)(=O)c1ccc(CCNC(=O)Nc2ccc(Cl)cc2)cc1", "inhibition": "-2.49% (inactive)"}
{"smiles": "CCOC(=O)Nc1ccc2c(c1)N(C(=O)CN1CCN3CCCC3C1)c1ccccc1CC2", "note": "(stereo not given)", "inhibition": "-6.22% (inactive)"}
{"smiles": "Nc1cc(O)cc2cccnc12", "inhibition": "150% (active)"}
{"smiles": "CCCn1cc(SCC(N)=O)c2ccccc21", "inhibition": "-4.04% (inactive)"}
{"smiles": "O=C(Nc1ccc(NC(=O)c2cccs2)cn1)c1ccco1", "inhibition": "-0.15% (inactive)"}
{"smiles": "O=C(OCC(=O)c1cccs1)C1=COCCO1", "inhibition": "-6.24% (inactive)"}
{"smiles": "Cc1nc2ccc(S(=O)(=O)NCC(=O)O)cc2s1", "inhibition": "-1.11% (inactive)"}
{"smiles": "Cc1cc(C)c2nc(N3CCCC3)c(C#N)cc2c1", "inhibition": "4.01% (inactive)"}
{"smiles": "CC(=O)Oc1cccc(N2C(=O)CC(Nc3ccc(N4CCOCC4)cc3)C2=O)c1", "note": "(stereo not given)", "inhibition": "10.2% (inactive)"}
{"smiles": "O=C(O)CSC(NC(=O)c1cccnc1)(C(F)(F)F)C(F)(F)F", "inhibition": "-0.65% (inactive)"}
{"smiles": "O=C(CCCCn1c(=O)[nH]c2ccccc2c1=O)NCc1ccc2c(c1)OCO2", "inhibition": "-3.39% (inactive)"}
{"smiles": "COC(=O)[C@@H](NC(=O)NCc1cccc(OC)c1)C(C)C", "inhibition": "-1.26% (inactive)"}
{"smiles": "O=C(O)CCC(=O)NCc1ccc2[nH]c3c(c2c1)CCCC3", "inhibition": "62.8% (active)"}
{"smiles": "Cc1ccc(S(=O)(=O)NC(=O)N2CCCC(C)(C)C2)cc1", "inhibition": "-0.1% (inactive)"}
{"smiles": "O=C(NCCc1ccc(Cl)cc1)C1CC(=O)N(C2CCCCC2)C1", "note": "(stereo not given)", "inhibition": "-0.35% (inactive)"}
{"smiles": "Cc1c(C(=O)OCC(=O)N(CCC#N)c2ccccc2)oc2c1ccc1ccccc12", "inhibition": "0.74% (inactive)"}
{"smiles": "CC(C)C1C2=C(CC(C)(C)CC2=O)ON1c1ccccc1", "note": "(stereo not given)", "inhibition": "-1.36% (inactive)"}
{"smiles": "Cc1ccc(-c2nnc(SC(C)C#N)n2N)cc1", "note": "(stereo not given)", "inhibition": "2.26% (inactive)"}
{"smiles": "CCCCc1nc2ccccc2c(NC(=O)CN2CCN(C)CC2)c1CCC", "inhibition": "-1.26% (inactive)"}
{"smiles": "CC(C)NS(=O)(=O)c1ccc(OCC(=O)Nc2ccc3c(c2)OCCO3)cc1", "inhibition": "-7.01% (inactive)"}
{"smiles": "COc1nc(Oc2ccc(=O)n(C)n2)nc(N(C)C)n1", "inhibition": "-0.95% (inactive)"}
{"smiles": "Cc1noc(C)c1S(=O)(=O)N(CC(=O)Nc1ccc2c(c1)OCCO2)c1ccc(C(C)C)cc1", "inhibition": "-1.54% (inactive)"}
{"smiles": "Cc1ccc(C(=O)Nc2nnc(-c3cccs3)s2)cc1C", "inhibition": "-0.3% (inactive)"}
{"smiles": "Cc1ccc2[nH]c3c(c2c1)CN(C(=O)CN1CCN(c2ccccc2)CC1)CC3", "inhibition": "92.3% (active)"}
{"smiles": "CCOc1ccccc1C1CC(c2ccccc2)Nc2nc(N)nn21", "note": "(stereo not given)", "inhibition": "0.5% (inactive)"}
{"smiles": "CCOc1ccc(CCNC(=O)C2CCN(c3ccc(N4CCOCC4)nn3)CC2)cc1OCC", "inhibition": "-1.25% (inactive)"}
{"smiles": "O=c1c(F)cn(C2CCCO2)c(=O)n1Cc1ccccc1Cl", "note": "(stereo not given)", "inhibition": "-6.6% (inactive)"}
{"smiles": "CCCc1nc2ccccc2c(=O)n1/N=C/c1ccc(O)c(O)c1", "inhibition": "70.7% (active)"}
{"smiles": "Cc1ccc(N2CCN(c3ccc(C)cc3)C2c2ccccn2)cc1", "inhibition": "0.05% (inactive)"}
{"smiles": "Cc1cc(C(F)(F)F)n2ncc(-c3ccccc3)c2n1", "inhibition": "-3.41% (inactive)"}
{"smiles": "COc1ccc(-n2nc3c(c2NC(=O)Cc2cccc(C)c2)CS(=O)C3)cc1", "note": "(stereo not given)", "inhibition": "-2.13% (inactive)"}
{"smiles": "CC(C)(Oc1ccc(C2CC2(Cl)Cl)cc1)C(=O)O", "note": "(stereo not given)", "inhibition": "1.49% (inactive)"}
{"smiles": "O=c1cc(CSc2ccccn2)nc(N2CCN(c3ccccc3)CC2)[nH]1", "inhibition": "-2.49% (inactive)"}
{"smiles": "CCC(CC)C(=O)Nc1cc(C(=O)OC)cc(C(=O)OC)c1", "inhibition": "-13.5% (inactive)"}
{"smiles": "Cc1c(-c2nn(C)c(=O)c3ccccc23)oc2ccc(F)cc2c1=O", "inhibition": "89.8% (active)"}
{"smiles": "CCCCn1c(=S)[nH]c2ncccc2c1=O", "inhibition": "-6.13% (inactive)"}
{"smiles": "CN(C)c1nc(N)nc(CSc2nnnn2-c2cccc3ccccc23)n1", "inhibition": "-1.24% (inactive)"}
{"smiles": "CCOc1cc(CO)ccc1OCC(=O)N1CCCCC1", "inhibition": "1.83% (inactive)"}
{"smiles": "Nn1c(SCC(=O)NC(=O)NC2CCCC2)nnc1-c1ccccc1F", "inhibition": "-5.58% (inactive)"}
{"smiles": "CCSc1nc2c(c(=O)[nH]1)C(c1cccnc1)C(C(=O)OC(C)C)=C(C)N2", "note": "(stereo not given)", "inhibition": "-0.2% (inactive)"}
{"smiles": "COc1cc(NCS(=O)(=O)c2ccc(C)cc2)c2ncccc2c1", "inhibition": "-1.2% (inactive)"}
{"smiles": "CC(=O)/C(C)=N/O", "inhibition": "5.45% (inactive)"}
{"smiles": "CC1CC2C3CCC4=CC(=O)C=C[C@]4(C)[C@@]3(F)[C@@H](O)C[C@]2(C)[C@@]1(O)C(=O)CO", "note": "(stereo not given in full)", "inhibition": "0.93% (inactive)"}
{"smiles": "CC1CN(c2cc(=O)n(-c3cccc(Br)c3)c(=O)[nH]2)CC(C)O1", "note": "(stereo not given)", "inhibition": "1.65% (inactive)"}
{"smiles": "CCC(Sc1nncn1C)C(=O)Nc1nnc(-c2ccc(Cl)cc2)s1", "note": "(stereo not given)", "inhibition": "-2.78% (inactive)"}
{"smiles": "COc1ccccc1NC1=NC(c2ccc(Cl)cc2)N=C(N)N1", "note": "(stereo not given)", "inhibition": "1.36% (inactive)"}
{"smiles": "CCOc1cccc(/C(O)=C2/C(=O)C(=O)N(CCOC)C2c2ccncc2)c1", "note": "(stereo not given)", "inhibition": "2.34% (inactive)"}
{"smiles": "CCOC(=O)C1=C(CC)Nc2ccccc2N=C1NC(=O)c1cccc(S(=O)(=O)N2CCCC2)c1", "inhibition": "-3.82% (inactive)"}
{"smiles": "Oc1ccc(Cn2cc[nH]c2=S)cc1", "inhibition": "-2.1% (inactive)"}
{"smiles": "CCOC(=O)C1CCN(C(=O)COc2cc(C)c(Br)c(C)c2)CC1", "inhibition": "-0.95% (inactive)"}
{"smiles": "CC(C)(C)NCC(O)COc1cccc2[nH]c(=O)[nH]c12", "note": "(stereo not given)", "inhibition": "-2.65% (inactive)"}
{"smiles": "CCOC(=O)/C=c1\\s/c(=C\\c2ccccc2OC)c(=O)n1CC(=O)N1CCOCC1", "inhibition": "-5.13% (inactive)"}
{"smiles": "COc1ccccc1NC(=O)CSc1nnc(Cn2nnc(-c3ccccc3)n2)n1-c1ccccc1", "inhibition": "2.15% (inactive)"}
{"smiles": "O=C(CN(c1ccc2c(c1)OCCO2)S(=O)(=O)c1ccccc1)Nc1ccc2c(c1)OCO2", "inhibition": "31.2% (inactive)"}
{"smiles": "O=C(c1ccc2c(c1)OCO2)N1CCNc2ccccc2C1", "inhibition": "-1.64% (inactive)"}
{"smiles": "Cc1ccc(S(=O)(=O)N2CCCC2CO)cc1", "note": "(stereo not given)", "inhibition": "-1.22% (inactive)"}
{"smiles": "COc1ccccc1OCCOc1ccc(/C=N/n2cnnc2)cc1", "inhibition": "-1.96% (inactive)"}
{"smiles": "Cc1nn(-c2ccccc2)c(C)c1C(=O)OCC(=O)NC(=O)NC1CCCCC1", "inhibition": "-2.89% (inactive)"}
{"smiles": "O=S(=O)(NCC1CCCO1)c1ccc2ccccc2c1", "note": "(stereo not given)", "inhibition": "-3.52% (inactive)"}
{"smiles": "CCCN(CCc1ccccc1)C1CCc2c(O)cccc2C1", "note": "(stereo not given)", "inhibition": "-0.71% (inactive)"}
{"smiles": "CCCCc1nc2ccccc2c(=O)n1NC(=O)c1c(O)c2cccc3c2n(c1=O)CC3", "inhibition": "-2.36% (inactive)"}
{"smiles": "COC1(C2=NCCN2)COc2ccccc2O1", "note": "(stereo not given)", "inhibition": "1.52% (inactive)"}
{"smiles": "CNc1ncnc2c1ncn2[C@@H]1O[C@H](CO)[C@H](O)C1O", "note": "(stereo not given in full)", "inhibition": "-3.44% (inactive)"}
{"smiles": "O=C(CCC(=O)c1cccs1)NCc1ccccc1", "inhibition": "-2.27% (inactive)"}
{"smiles": "Cc1nn(-c2ccccc2)c(CC(C)(C)C(=O)O)c1C(=O)O", "inhibition": "0.74% (inactive)"}
{"smiles": "CCCc1nc2ccccc2c(=O)n1NC(=O)c1c(O)c2ccccc2[nH]c1=O", "inhibition": "-3.13% (inactive)"}
{"smiles": "CCOc1ccccc1N(CC(=O)NC1CCCCC1)C(=O)CCCC(=O)Nc1ccccn1", "inhibition": "-0.59% (inactive)"}
{"smiles": "O=C(O)CCC(=O)Nc1ccc(N2CCOCC2)cc1", "inhibition": "8.24% (inactive)"}
{"smiles": "Cc1ccc(NC(=O)CS(=O)CC(=O)N(c2ccccc2)C(C)C(=O)NC2CCCC2)cc1", "note": "(stereo not given)", "inhibition": "-0.1% (inactive)"}
{"smiles": "COc1cccc(CN2C(=O)CCC2(C)C(=O)NC2CCCCCC2)c1", "note": "(stereo not given)", "inhibition": "-0.1% (inactive)"}
{"smiles": "O=C(Nc1ccn(Cc2ccc(F)cc2)n1)c1ccncc1", "inhibition": "-2.29% (inactive)"}
{"smiles": "COc1cc(Cl)cc(C2NC(=O)NC(C)=C2C(=O)NCc2ccccc2)c1O", "note": "(stereo not given)", "inhibition": "-1.82% (inactive)"}
{"smiles": "Cc1ccc(F)cc1NC(=O)Cc1nn(C)c(=O)c2ccccc12", "inhibition": "-2.07% (inactive)"}
{"smiles": "N#CC1=C(N)Oc2n[nH]c(CSc3ccccc3)c2C12C(=O)Nc1ccccc12", "note": "(stereo not given)", "inhibition": "-11.3% (inactive)"}
{"smiles": "CCNc1nc(N)nc(Oc2ccc(OCC)nn2)n1", "inhibition": "-5.57% (inactive)"}
{"smiles": "O=C1c2oc3ccc(Br)cc3c(=O)c2C(c2cccc(F)c2)N1CCO", "note": "(stereo not given)", "inhibition": "-0.86% (inactive)"}
{"smiles": "O=C(c1ccccc1)c1ccc2nc(N3CCCCC3)c3nncn3c2c1", "inhibition": "-6.65% (inactive)"}
{"smiles": "O=C(CCc1ccccc1)Nc1ccc(NC(=O)C2CC2)nc1", "inhibition": "-2.83% (inactive)"}
{"smiles": "CC1OC2C(OC1C)N(S(C)(=O)=O)CCN2S(C)(=O)=O", "note": "(stereo not given)", "inhibition": "-2.81% (inactive)"}
{"smiles": "COc1cccc(C2/C(=C(/O)c3ccc(F)cc3)C(=O)C(=O)N2CCN(C)C)c1", "note": "(stereo not given)", "inhibition": "-1.56% (inactive)"}
